# Reference: PubChem BioAssay (NCI)
# About 83,000 compounds went through this panel and 20% of them were active in at least one assay; those are over-represented in the sample as a whole.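 Cells were grown in 96-well plates and exposed to the test compound at a single concentration for 48 hours; results are reported as percent growth, with values below 10 considered active.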 Values without a mark were called inactive. Active and inactive are the calls of the source.
# System: SK-MEL-2 melanoma
# Test: NCI-60 one-dose screen, 48 h (100 = growth as untreated, 0 = no growth, -100 = all killed)
# Conditions: 10 µM unless noted
row,SMILES,growth
1,Cc1ncc(C(=O)Nc2ccc(CN3CCN(C)CC3)c(C(F)(F)F)c2)cc1C#Cc1cnc(NC2CC2)c2ncccc12,-27.3% (active)
2,COc1cc(NC(C)CCCN)c2nccc(C)c2c1OC (stereo unspecified),95.2%
3,CCOC(=O)CCCCCCCCC(=O)OCC,112%
4,CCCCCCCCC/C(=N\NC(=O)c1ccncc1)c1ccc(O)c(O)c1O,38.5%
5,C/C=C(/C)C(=O)OC1C=C(CO)C(=O)C(OC(=O)C2(C)OC2C)C1C(C)C (stereo unspecified),-49.7% (active)
6,Cc1nc(NC(=O)NC2CCCCC2)sc1C(=O)NN,21.7%
7,COc1ccc(Cn2cc3c(c2-c2ccc(OC)cc2)CCc2cnoc2-3)cc1,31%
8,CCOC(=O)CSSCC(=O)OCC,111%
9,O=C(N/N=C/c1cc(Cl)ccc1O)C(=O)N/N=C/c1cc(Cl)ccc1O,109%
10,Nc1nc2c(c3cnccc13)C(c1cccc(Br)c1)Cc1cnccc1-2 (stereo unspecified),27.2%
11,COc1ccc(Cn2cc3c(c2-c2ccc(O)cc2)CCc2cnoc2-3)cc1,43.7%
12,COc1cccc(CNC(=O)c2cccc(C3CC(=O)c4c(cc(OC)c(OC)c4OC)O3)c2)c1 (stereo unspecified),38.5%
13,COc1nc(OC)nc(-c2cc(-c3cc(OC)c(OC)c(OC)c3)no2)n1,108%
14,O=C(N/N=C/c1ccccc1Cl)c1cccc2ccccc12,108%
15,CCCCCCCCCC[N+](C)(C)C,56.3%
16,Cc1nc2c(nnn2-c2ccccc2)c2nc(-c3ccc(Cl)cc3)oc(=O)c12,107%
